Results from the supplement of paper PMC6992640.
± gives the standard deviation of the averaged measurements.

What was measured:
Assay in all cases: cell viability (% of vehicle); higher = less cytotoxic
Details in all cases: 10 µM; 72 h
HCI01 = system: HCI01 (cells of a triple-negative basal-like breast cancer xenograft)
HCI03 = system: HCI03 (cells of an ER-positive luminal breast cancer xenograft)
HCI09 = system: HCI09 (cells of a triple-negative luminal androgen receptor type breast cancer xenograft)
HCI11 = system: HCI11 (cells of an ER-positive luminal breast cancer xenograft)
HCI13 = system: HCI13 (cells of an ER-positive luminal breast cancer xenograft)
HCI16 = system: HCI16 (cells of a triple-negative basal-like breast cancer xenograft)
UCD52 = system: UCD52 (cells of a triple-negative basal-like breast cancer xenograft)
WHIM2 = system: WHIM2 (cells of a triple-negative basal-like breast cancer xenograft)
WHIM30 = system: WHIM30 (cells of a triple-negative basal-like breast cancer xenograft)
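Note: PDX cells carrying CMV promoter-driven luciferase, viability read as total photon flux per second by IVIS imaging following D-luciferin, vehicle control 0.1% DMSO.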

| SMILES | cell viability (HCI01) | cell viability (HCI03) | cell viability (HCI09) | cell viability (HCI11) | cell viability (HCI13) | cell viability (HCI16) | cell viability (UCD52) | cell viability (WHIM2) | cell viability (WHIM30) |
| --- | --- | --- | --- | --- | --- | --- | --- | --- | --- |
| CN1CCCC[C@H]1CCN1c2ccccc2Sc2ccc(S(C)=O)cc21.O=S(=O)(O)c1ccccc1 (some centres not stated) [Mesoridazine Besylate] | 115 ± 9.3 | 77.9 | 132 ± 60 | 98.2 | 122 ± 10 | 106 | 95.9 ± 8.8 | 85.8 ± 21 | 103 ± 7.5 |
| CO[C@H]1O[C@@H]2OC3(C)CC[C@H]4[C@H](C)CC[C@@H]([C@H]1C)[C@@]24OO3 [Artemether] | 116 ± 31 | 121 | 94.4 ± 26 | 102 | 95.8 ± 0.62 | 106 | 97.88 ± 0.13 | 97.7 ± 8.3 | 75.18 ± 0.081 |
| CC(COc1ccccc1)N(CCCl)Cc1ccccc1.Cl (configuration not stated) [Phenoxybenzamine HCl] | 122 ± 3.3 | 131 | 133 ± 28 | 114 | 150 ± 8.9 | 195 | 104.7 ± 0.72 | 93.9 ± 10 | 191 ± 9.4 |
| CC1=NS(=O)(=O)c2cc(Cl)ccc2N1 [Diazoxide] | 92.6 ± 9.1 | 151 | 86.4 ± 17 | 98.1 | 99.6 ± 11 | 102 | 104 ± 2.7 | 95.9 ± 3.5 | 117 ± 3.8 |
| Cc1ccnc2c1NC(=O)c1cccnc1N2C1CC1 [Nevirapine] | 112 ± 2.5 | 105 | 122 ± 49 | 113 | 96.5 ± 3.9 | 96 | 96.8 ± 6.9 | 93.1 ± 23 | 130 ± 5.6 |
| CC(=O)O.C[C@H](N)C(=O)O.NCCCC[C@H](N)C(=O)O.N[C@@H](CCC(=O)O)C(=O)O.N[C@@H](Cc1ccc(O)cc1)C(=O)O [glatiramer acetate] | 94.3 ± 13 | 136 | 108 ± 11 | 108 | 171 ± 16 | 125 | 118 ± 10 | 95.9 ± 38 | 145 ± 6.9 |
| C[N+](C)(C)CC(O)CC(=O)O.[Cl-] (racemic) [DL-Carnitine HCl] | 111 ± 35 | 112 | 120 ± 37 | 101 | 113 ± 5.4 | 147 | 102 ± 13 | 114 ± 25 | 132 ± 11 |
| CN(C)CCCOc1nn(Cc2ccccc2)c2ccccc12.Cl [Benzydamine HCl] | 171 ± 76 | 85.4 | 79 ± 16 | 104 | 66.2 ± 11 | 163 | 100.3 ± 0.44 | 116 ± 6.4 | 123 ± 18 |
